Active and inactive are the calls of the source.

The test system of assay [1] is PRMT1 (protein arginine N-methyltransferase 1). Nature of the assay: PRMT1 binders on small-molecule microarrays, primary screen, biochemical, small-molecule microarray, 635 nm fluorescence (AID 1088).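 Further: binding of Prmt1 protein to compounds spotted on small-molecule microarray slides.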 The note with it: small-molecule microarray binding, higher = more signal.
Assay [2] is described as follows: yeast growth modulation, basal conditions, primary screen, YJM789 clinical isolate, OD600, 24 h (AID 1089).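 Further: growth of clinical yeast isolate S. cerevisiae YJM 789 seeded 1000 cells per well; test concentration not given here.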 The note with it: S. cerevisiae YJM789 growth, higher = more signal, called active from +8 up or from −8 down.
A short description of assay [3]: fission yeast growth modulation, primary screen, strain 972, OD600, 24 h, no modulator (AID 1090).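 Further: basal condition with compound alone and no growth modifier present; test concentration not given here.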 The note with it: S. pombe 972 growth, higher = more signal, called active from +8 up or from −8 down.
A short description of assay [4]: S. cerevisiae growth modulation with rapamycin, primary screen, strain BY4716, OD600, 96 h (AID 1091). Further: test concentration not given here. The note with it: higher = more signal, called active from +8 up or from −8 down.
The target in assay [5] is Torsin-1A-interacting protein 2 (Homo sapiens) (UniProt Q8NFQ8). Nature of the assay: LULL1 binders on small-molecule microarray, primary screen, cell lysate, human LULL1 lysate, 635/667 nm fluorescence (AID 1092).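 Further: probe is lysate of COS7 cells overexpressing human LULL1; score merges per-feature 667 nm fluorescence with signal-to-noise.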 The note with it: hLULL1 lysate binding, 635 nm fluorescence, higher = more signal.
Chain of Torsin-1A-interacting protein 2 (Homo sapiens) (Q8NFQ8 whole entry, looked up): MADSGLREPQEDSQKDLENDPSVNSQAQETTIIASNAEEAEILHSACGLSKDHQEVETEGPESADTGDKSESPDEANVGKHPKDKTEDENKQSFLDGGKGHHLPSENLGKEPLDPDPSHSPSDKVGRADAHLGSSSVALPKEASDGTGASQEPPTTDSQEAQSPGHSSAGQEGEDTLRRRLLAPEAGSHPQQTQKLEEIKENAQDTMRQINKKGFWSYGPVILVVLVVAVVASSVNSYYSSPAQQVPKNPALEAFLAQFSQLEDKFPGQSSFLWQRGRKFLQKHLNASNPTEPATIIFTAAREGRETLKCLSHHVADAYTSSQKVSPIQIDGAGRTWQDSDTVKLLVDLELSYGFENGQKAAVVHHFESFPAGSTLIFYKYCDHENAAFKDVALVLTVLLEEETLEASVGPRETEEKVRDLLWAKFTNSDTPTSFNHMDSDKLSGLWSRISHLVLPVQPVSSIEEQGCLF
Assay [6] can be described thus: E. coli growth modulation, two-sided OD650, primary screen, E. coli filamentation project, strain DRC41, 24 h (AID 1093).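 Further: MC1000 strain lacking acrAB efflux and sulA so SOS filamentation is blocked; test concentration not given here.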 The note with it: OD650, 24 h, higher = more signal, called active from +8 up or from −8 down.
Assay [7] can be described thus: small-molecule microarray binders of probe aLefty2, primary screen, biochemical, biotinylated probe, 635/667 nm fluorescence (AID 1094).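 Further: score merges spot fluorescence near 667 nm with spot signal-to-noise ratio.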 The note with it: higher = more signal.
The subject of assay [8] is Noggin (protein binding on small-molecule microarray). Nature of the assay: Noggin binders on small-molecule microarray, primary screen, biochemical, 635/667 nm fluorescence (AID 1095).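 Further: score merges 667 nm feature fluorescence with signal to noise over triplicate slides.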 The note with it: 635 nm fluorescence, higher = more signal.
In assay [9] the target is Neurogenic locus notch homolog protein 3 (Homo sapiens) (UniProt Q9UM47). Nature of the assay: NOTCH3 binders on small-molecule microarray, primary screen, biochemical, 635/667 nm fluorescence (AID 1096). The note with it: NOTCH3 binding, 635 nm fluorescence, higher = more signal.
Chain of Neurogenic locus notch homolog protein 3 (Homo sapiens) (Q9UM47 whole entry, looked up): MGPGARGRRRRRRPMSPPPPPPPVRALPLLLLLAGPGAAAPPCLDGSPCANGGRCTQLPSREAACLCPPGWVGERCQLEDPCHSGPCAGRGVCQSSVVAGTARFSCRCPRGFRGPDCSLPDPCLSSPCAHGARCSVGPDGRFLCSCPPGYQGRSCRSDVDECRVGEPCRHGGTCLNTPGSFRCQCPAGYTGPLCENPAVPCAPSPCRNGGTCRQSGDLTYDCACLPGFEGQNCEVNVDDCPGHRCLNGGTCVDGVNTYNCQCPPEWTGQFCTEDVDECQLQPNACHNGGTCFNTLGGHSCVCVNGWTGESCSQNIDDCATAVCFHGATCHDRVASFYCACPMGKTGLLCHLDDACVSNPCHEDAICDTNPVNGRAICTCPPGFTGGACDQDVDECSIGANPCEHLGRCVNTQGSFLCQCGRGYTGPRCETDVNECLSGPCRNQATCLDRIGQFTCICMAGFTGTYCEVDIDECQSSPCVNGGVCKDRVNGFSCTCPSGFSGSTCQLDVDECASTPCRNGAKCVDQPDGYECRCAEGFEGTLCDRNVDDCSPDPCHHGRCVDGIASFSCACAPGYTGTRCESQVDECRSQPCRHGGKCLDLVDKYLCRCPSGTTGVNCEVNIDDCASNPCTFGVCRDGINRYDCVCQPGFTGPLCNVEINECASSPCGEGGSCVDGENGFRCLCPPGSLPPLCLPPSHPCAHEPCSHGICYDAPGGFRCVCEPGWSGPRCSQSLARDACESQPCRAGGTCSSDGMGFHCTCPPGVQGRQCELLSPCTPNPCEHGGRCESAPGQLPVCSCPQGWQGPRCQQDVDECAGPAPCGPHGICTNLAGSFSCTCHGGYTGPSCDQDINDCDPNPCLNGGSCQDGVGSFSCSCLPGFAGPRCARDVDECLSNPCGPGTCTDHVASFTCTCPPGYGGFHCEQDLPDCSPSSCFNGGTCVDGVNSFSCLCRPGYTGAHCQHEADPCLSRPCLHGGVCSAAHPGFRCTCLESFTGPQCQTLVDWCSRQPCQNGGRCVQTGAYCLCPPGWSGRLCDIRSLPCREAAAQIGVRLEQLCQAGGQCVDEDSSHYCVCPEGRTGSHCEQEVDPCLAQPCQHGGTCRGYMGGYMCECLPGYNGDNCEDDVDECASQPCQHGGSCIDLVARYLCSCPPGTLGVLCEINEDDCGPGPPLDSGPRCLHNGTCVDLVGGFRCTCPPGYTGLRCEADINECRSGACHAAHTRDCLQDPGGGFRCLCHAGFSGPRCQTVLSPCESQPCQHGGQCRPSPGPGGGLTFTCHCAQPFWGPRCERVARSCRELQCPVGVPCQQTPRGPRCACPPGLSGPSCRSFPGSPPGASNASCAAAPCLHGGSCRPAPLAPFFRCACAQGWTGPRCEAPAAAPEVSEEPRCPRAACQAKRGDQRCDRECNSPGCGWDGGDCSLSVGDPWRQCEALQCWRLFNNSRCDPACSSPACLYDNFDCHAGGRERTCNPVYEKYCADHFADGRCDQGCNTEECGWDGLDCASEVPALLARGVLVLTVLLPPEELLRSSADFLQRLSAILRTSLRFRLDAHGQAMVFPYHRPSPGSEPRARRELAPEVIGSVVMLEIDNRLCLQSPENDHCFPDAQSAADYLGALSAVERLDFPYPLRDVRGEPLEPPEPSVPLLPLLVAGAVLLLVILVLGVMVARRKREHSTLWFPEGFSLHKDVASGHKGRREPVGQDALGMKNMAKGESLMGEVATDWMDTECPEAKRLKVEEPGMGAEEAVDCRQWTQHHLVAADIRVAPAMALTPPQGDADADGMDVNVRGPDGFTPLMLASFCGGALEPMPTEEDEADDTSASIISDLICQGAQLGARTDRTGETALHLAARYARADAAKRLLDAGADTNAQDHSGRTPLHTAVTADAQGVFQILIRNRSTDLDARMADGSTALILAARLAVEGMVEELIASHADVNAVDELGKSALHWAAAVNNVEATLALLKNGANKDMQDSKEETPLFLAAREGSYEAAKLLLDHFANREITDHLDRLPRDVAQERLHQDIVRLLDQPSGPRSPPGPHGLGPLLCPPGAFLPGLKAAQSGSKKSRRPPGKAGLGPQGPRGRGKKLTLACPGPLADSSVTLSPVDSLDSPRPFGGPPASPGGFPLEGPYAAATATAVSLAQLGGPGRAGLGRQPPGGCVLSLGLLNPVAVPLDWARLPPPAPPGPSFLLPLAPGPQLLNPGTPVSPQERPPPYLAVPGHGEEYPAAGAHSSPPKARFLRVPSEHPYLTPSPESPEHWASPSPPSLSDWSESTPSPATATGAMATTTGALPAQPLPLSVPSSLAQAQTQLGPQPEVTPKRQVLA
Assay [10] is described as follows: small-molecule microarray binders of probe aEGFR, primary screen, biochemical, biotinylated probe, 635/667 nm fluorescence (AID 1097).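 Further: probe is a biotinylated anti-EGFR antibody binding compounds printed on slides; score combines fluorescence near 667 nm and signal to noise of each spot.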 The note with it: higher = more signal.
The test system of assay [11] is Plasmodium falciparum Sir2 (PF13_0152, Sir2A). Nature of the assay: pfSir2 binders on small-molecule microarrays, primary screen, biochemical, small-molecule microarray, 635 nm fluorescence (AID 1098).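 Further: score merges spot fluorescence intensity with its signal-to-noise ratio.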 The note with it: small-molecule microarray binding, fluorescence 635 nm; higher = more signal.
A short description of assay [12]: small-molecule microarray binders of probe aDKK1, primary screen, biochemical, biotinylated probe, 635/667 nm fluorescence (AID 1099).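 Further: score merges 667nm spot fluorescence with signal to noise across triplicate slides; reference of the scale not given here.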 The note with it: higher = more signal.
Assay [13] is described as follows: small-molecule microarray binders of probe aCHRDL2, primary screen, biochemical, biotinylated probe, 635/667 nm fluorescence (AID 1100). The note with it: higher = more signal.
Assay [14] in a line: splicing luciferase reporter signal modulators, primary screen, spliceosome inhibition project, cell-based, HEK293, splice +/- reporter (AID 1101).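 Further: HEK293 cells carrying a splicing-competent luciferase reporter gene; test concentration not given here.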 The note with it: luminescence, 24 h, higher = more signal, called active from +8 up or from −8 down. (In general: In a reporter assay the amount or activity of a reporter protein is the signal.)
In assay [15] the target is Fibroblast growth factor 10 (Homo sapiens) (UniProt O15520). Nature of the assay: FGF10 binders on small-molecule microarrays, primary screen, biochemical, small-molecule microarray, 635 nm fluorescence (AID 1102). The note with it: FGF10 binding, fluorescence 635 nm, higher = more signal.
Chain of Fibroblast growth factor 10 (Homo sapiens) (O15520 whole entry, looked up): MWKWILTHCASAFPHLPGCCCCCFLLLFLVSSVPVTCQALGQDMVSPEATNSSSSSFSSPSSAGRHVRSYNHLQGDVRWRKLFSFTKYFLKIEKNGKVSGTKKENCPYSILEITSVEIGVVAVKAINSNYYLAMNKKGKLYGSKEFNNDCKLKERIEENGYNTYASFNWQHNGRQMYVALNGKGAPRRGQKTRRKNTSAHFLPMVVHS
Assay [16] relates to glycogen synthase kinase-3 (GSK3A per assay name; protocol says GSK3B). Nature of the assay: GSK3 binders on small-molecule microarrays, primary screen, biochemical, small-molecule microarray, 635 nm fluorescence, GSK3A (AID 1103). Further: the record names both GSK3A and GSK3B. The note with it: small-molecule microarray binding, fluorescence 635 nm; higher = more signal.
In assay [17] the target is Epidermal growth factor receptor (Homo sapiens) (UniProt P00533). Nature of the assay: EGFR binders on small-molecule microarrays, primary screen, biochemical, small-molecule microarray, 635 nm fluorescence (AID 1104).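 Further: score merges 667 nm emission intensity with spot signal to noise over triplicate slides.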 The note with it: EGFR binding, higher = more signal.
Chain of Epidermal growth factor receptor (Homo sapiens) (P00533 whole entry, looked up): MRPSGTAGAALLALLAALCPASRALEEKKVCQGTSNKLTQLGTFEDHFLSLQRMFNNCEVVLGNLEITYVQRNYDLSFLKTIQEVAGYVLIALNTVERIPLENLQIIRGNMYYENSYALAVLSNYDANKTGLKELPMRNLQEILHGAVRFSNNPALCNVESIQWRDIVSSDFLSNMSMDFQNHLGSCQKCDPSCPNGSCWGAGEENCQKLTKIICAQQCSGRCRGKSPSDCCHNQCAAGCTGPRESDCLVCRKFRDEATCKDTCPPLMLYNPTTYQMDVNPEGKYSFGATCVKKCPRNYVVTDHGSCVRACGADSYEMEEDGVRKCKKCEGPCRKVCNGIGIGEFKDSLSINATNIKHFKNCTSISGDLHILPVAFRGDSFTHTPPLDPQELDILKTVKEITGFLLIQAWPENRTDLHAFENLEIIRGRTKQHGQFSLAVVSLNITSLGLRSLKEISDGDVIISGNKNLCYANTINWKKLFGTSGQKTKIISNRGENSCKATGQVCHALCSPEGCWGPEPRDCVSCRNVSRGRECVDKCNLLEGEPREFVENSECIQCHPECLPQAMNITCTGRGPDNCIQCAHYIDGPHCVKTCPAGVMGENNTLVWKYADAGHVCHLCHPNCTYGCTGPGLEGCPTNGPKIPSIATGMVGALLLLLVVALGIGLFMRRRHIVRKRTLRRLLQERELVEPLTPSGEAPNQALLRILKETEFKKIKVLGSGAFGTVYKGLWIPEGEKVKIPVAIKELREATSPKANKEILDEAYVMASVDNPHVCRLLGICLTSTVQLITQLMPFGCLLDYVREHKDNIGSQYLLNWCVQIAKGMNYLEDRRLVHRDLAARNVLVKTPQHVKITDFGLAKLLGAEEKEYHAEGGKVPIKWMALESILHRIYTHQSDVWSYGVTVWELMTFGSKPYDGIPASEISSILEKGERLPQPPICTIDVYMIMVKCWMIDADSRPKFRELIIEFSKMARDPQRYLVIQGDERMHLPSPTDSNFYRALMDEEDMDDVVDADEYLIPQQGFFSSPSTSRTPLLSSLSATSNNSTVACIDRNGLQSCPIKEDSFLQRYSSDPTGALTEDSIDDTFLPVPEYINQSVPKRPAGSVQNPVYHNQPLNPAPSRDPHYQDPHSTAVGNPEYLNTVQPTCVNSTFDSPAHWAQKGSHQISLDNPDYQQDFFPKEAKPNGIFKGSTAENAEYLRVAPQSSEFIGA
Assay [18] concerns the target Follistatin-related protein 3 (Homo sapiens) (UniProt O95633). Kind of assay: FSTL3 binders on small-molecule microarrays, primary screen, biochemical, small-molecule microarray, 635 nm fluorescence (AID 1105).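 Further: score merges emission near 667 nm and signal to noise per printed spot across three slides.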 The note with it: FSTL3 binding, higher = more signal.
Assay [19] addresses Dickkopf-related protein 1 (Homo sapiens) (UniProt O94907). Nature of the assay: DKK1 binders on small-molecule microarrays, primary screen, biochemical, small-molecule microarray, 635 nm fluorescence scan (AID 1106).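 Further: score merges emission near 667 nm with signal to noise over three replicate slides.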 The note with it: DKK1 binding, higher = more signal.
The test system of assay [20] is Inhibin beta A chain (activin A). Kind of assay: INHBA (activin A) binders on microarrays, primary screen, biochemical, small-molecule microarray, 635 nm fluorescence scan (AID 1107).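 Further: mouse activin A protein probed at 4.33 µg/mL on printed slides; score merges bound-protein fluorescence near 667 nm with spot signal-to-noise.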 The note with it: small-molecule microarray binding, higher = more signal.

Chain of Dickkopf-related protein 1 (Homo sapiens) (O94907 whole entry, looked up): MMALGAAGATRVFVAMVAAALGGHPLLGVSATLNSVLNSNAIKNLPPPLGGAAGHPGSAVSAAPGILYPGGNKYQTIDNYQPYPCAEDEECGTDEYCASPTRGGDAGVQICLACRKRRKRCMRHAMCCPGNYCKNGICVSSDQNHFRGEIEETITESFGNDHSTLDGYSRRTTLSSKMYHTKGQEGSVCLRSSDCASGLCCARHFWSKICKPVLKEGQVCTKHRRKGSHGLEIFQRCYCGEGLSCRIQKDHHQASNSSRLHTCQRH
Chain of Follistatin-related protein 3 (Homo sapiens) (O95633 whole entry, looked up): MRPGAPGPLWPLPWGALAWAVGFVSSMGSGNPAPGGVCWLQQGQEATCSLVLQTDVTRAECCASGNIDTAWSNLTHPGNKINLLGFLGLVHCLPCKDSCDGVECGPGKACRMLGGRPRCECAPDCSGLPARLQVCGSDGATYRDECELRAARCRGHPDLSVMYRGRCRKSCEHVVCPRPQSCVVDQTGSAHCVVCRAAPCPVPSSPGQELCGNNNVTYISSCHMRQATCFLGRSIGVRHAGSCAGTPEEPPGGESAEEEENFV

For `CCOC(=O)CCN1C(=O)[C@H]2[C@H]3[C@H](O)[C@H](O)CC(=O)[C@H]3CC[C@H]2C1=O`, the composite z-score is 0.0774 in assay [1]; 0.35 in [5]; -0.225 in assay [7]; 0.387 in assay [8]; 0.295 in [9]; -0.0381 in [10]. Moreover, the composite z-score in [11] was -0.0527; in assay [12], -0.202; in [13] it was -0.723; in [15], 0.685; in [16] it was 0.765; in assay [17] it was 0.4. Moreover, the composite z-score in [18] was 0.565; in assay [19], 0.745; in assay [20] it was -0.0903. Besides, the z-score in [2] was 0.184 (inactive); in [3], -0.373 (inactive); in [4] it was 0.341 (inactive); in assay [6], 0.355 (inactive); in assay [14], -1.11 (inactive).

Turning to `COCCNC(=O)OCC1CCCC2(CC(OC(=O)NCCc3ccc(F)cc3)CC(CCC(=O)N[C@@H](C)C(=O)OC)O2)O1` (stereo not given in full), the composite z-score in assay [1] is 1.5; in assay [5] it was 0.876; in assay [7] it was -0.0845; in assay [8], 0.403; in assay [9], 1.08; in assay [10], 0.433. The composite z-score in assay [11] was 1.16; in assay [12], -0.115; in [13], -0.273; in [15], 0.842; in assay [16] it was 1.26; in assay [17] it was 0.601. Also, the figures for the composite z-score in [18], in assay [19] and in assay [20] were 1.22, 0.932 and 0.415, respectively. Further, the z-score in assay [2] was 0.104 (inactive); in [3], -0.0142 (inactive); in assay [4], 0.647 (inactive); in assay [6], 0.0947 (inactive); in [14], -1.09 (inactive).

Consider `CC(C)=NOCc1ccc(-c2cc(-c3ccccc3)no2)cc1`, for which the composite z-score in assay [1] is -1.06; in assay [5], 0.108; in assay [7], -0.252; in assay [8], 0.429; in assay [9], 0.152; in assay [10] it was -0.163. In addition, the composite z-score in [11] was 0.0628; in [12], -0.285; in [13] it was -0.515; in assay [15] it was 0.356; in [16] it was 0.283; in assay [17], 0.279. For the same compound, the composite z-score was -0.026 in assay [18], 0.32 in assay [19] and 0.216 in assay [20]. Besides, the z-score in assay [2] was 0.237 (inactive); in assay [3], 0.256 (inactive); in assay [4], 0.213 (inactive); in [6], 0.383 (inactive); in [14], 0.468 (inactive).

With `COC(=O)[C@H]1COC(c2ccc(OCCCO)cc2)=N1`, the composite z-score is -0.152 in assay [1]; 3.59 in assay [5]; 0.267 in [7]; -0.37 in assay [8]; -0.607 in assay [9]; -0.0947 in [10]. For the same compound, the composite z-score was 1.16 in assay [11]; 0.378 in [12]; 1.07 in [13]; -0.13 in assay [15]; -0.882 in assay [16]; -0.2 in [17]. Further, the composite z-score in assay [18] was -0.576; in assay [19], -0.59; in assay [20], 1.04. The z-score in [2] was -0.488 (inactive); in assay [3], -0.888 (inactive); in assay [4], -0.606 (inactive); in assay [6], 0.332 (inactive); in [14], -0.19 (inactive).

Turning to `CCOC(=O)NN=C1C[C@@H](O)[C@@H](O)[C@@H]2[C@@H]3C(=O)N(CC)C(=O)[C@@H]3CC[C@@H]12`, the composite z-score in assay [1] is 0.268; in assay [5], 1.31; in assay [7], -0.176; in [8] it was 0.299; in assay [9] it was 0.905; in [10], 0.0082. In addition, the composite z-score was 0.163 in assay [11]; -0.407 in [12]; -0.263 in [13]; 0.664 in [15]; 0.434 in [16]; 0.684 in assay [17]. The composite z-score in assay [18] was 0.518; in assay [19], 0.14; in assay [20], -0.232. The z-score in assay [2] is -0.846 (inactive); in assay [3] it was 0.0572 (inactive); in assay [4], -0.293 (inactive); in assay [6], -0.319 (inactive); in assay [14], 0.379 (inactive).

Consider `Cc1cc2c(nc1C)CCCN2CC(O)CN1CCN(C)CC1` (stereo not given), for which the composite z-score in assay [1] is 1.25; in assay [5], 0.9; in [7] it was -0.294; in assay [8], 0.578; in [9] it was 0.915; in assay [10], -0.169. Besides, the composite z-score was found to be 0.478 in assay [11]; 0.859 in [12]; 0.337 in assay [13]; 0.721 in assay [15]; 0.132 in [16]; 0.752 in assay [17]. Besides, the composite z-score in assay [18] is 0.79; in assay [19] it was 1.02; in [20], -1.07. Further, the z-score in assay [2] was -0.525 (inactive); in [3], 0.277 (inactive); in assay [4], -0.856 (inactive); in assay [6], -0.384 (inactive); in [14], 0.154 (inactive).

Consider `C#C[C@@H]1Oc2ccccc2S(=O)(=O)N2CCC[C@H]12`, for which the composite z-score in [1] was -1.07; in [5], -0.875; in assay [7], 0.0886; in assay [8], 0.18; in [9], -0.176; in [10], 0.056. In addition, the composite z-score in assay [11] is -0.298; in assay [12], -0.105; in assay [13] it was -0.246; in [15], 0.111; in assay [16], -0.859; in assay [17] it was 0.304. Moreover, the composite z-score in [18] was -0.0777; in assay [19], 0.407; in assay [20] it was 0.807. Moreover, the z-score in assay [2] was -0.0284 (inactive); in assay [3], 0.809 (inactive); in assay [4], -2.55 (inactive); in [6], -1.1 (inactive); in assay [14], 0.712 (inactive).

`NC(=O)NCC#Cc1ccc2c(c1)[C@]1(C(=O)N2)[C@H](c2ccc(O)cc2)N2[C@H](c3ccccc3)[C@H](c3ccccc3)OC(=O)[C@H]2[C@@H]1C(=O)N1CCCCCCC1`: the composite z-score in assay [1] turned out to be 1.53; in assay [5] it was 1.55; in assay [7] it was 1.24; in assay [8], 1.55; in [9], 1.01; in [10], 0.511. Further, the composite z-score in assay [11] is 1.08; in [12], 1.8; in assay [13], 1.08; in assay [15], 0.593; in assay [16] it was -0.018; in [17] it was 0.356. The figures for the composite z-score in [18], in [19] and in assay [20] were 1.28, 0.408 and 1.4, respectively. Besides, the z-score in [2] is 1 (inactive); in assay [3], -0.447 (inactive); in [4] it was 1.24 (inactive); in assay [6], 0.951 (inactive); in assay [14], 0.445 (inactive).

Consider `COC(=O)C1(C)C=C2C(=C(c3ccccc3)C(=O)C2C)CN1` (stereo not given), for which the composite z-score is -0.722 in assay [1]; 0.517 in assay [5]; 0.498 in assay [7]; -1.44 in [8]; -0.904 in assay [9]; 0.0003 in assay [10]. Besides, the composite z-score in [11] is 0.537; in [12], 1.14; in assay [13] it was 1.22; in assay [15] it was -0.174; in [16], -0.824; in [17] it was -0.709. Further, the results for the composite z-score in assay [18], in [19] and in assay [20] were -1.29, -1.16 and 1.45, respectively. For the same compound, the z-score was -0.269 (inactive) in assay [2]; 0.14 (inactive) in assay [3]; 0.654 (inactive) in assay [4]; -0.269 (inactive) in assay [6]; 1.21 (inactive) in assay [14].
